Inhibition data for 60 compounds are collected here from PubChem BioAssay AID588726 (The Scripps Research Institute Molecular Screening Center, 2011).

The structures appear in SMILES notation. About 8,200 (2.3%) of roughly 360,000 compounds were called active. No stated cut-off is given here; in the data, active means inhibition above about 27%; inactive means the rest. The entries come from a sample that favours actives as a whole.

Sequence of Fructose-bisphosphate aldolase (Mycobacterium tuberculosis (strain ATCC 25618 / H37Rv)) (P9WQA3 whole entry, looked up): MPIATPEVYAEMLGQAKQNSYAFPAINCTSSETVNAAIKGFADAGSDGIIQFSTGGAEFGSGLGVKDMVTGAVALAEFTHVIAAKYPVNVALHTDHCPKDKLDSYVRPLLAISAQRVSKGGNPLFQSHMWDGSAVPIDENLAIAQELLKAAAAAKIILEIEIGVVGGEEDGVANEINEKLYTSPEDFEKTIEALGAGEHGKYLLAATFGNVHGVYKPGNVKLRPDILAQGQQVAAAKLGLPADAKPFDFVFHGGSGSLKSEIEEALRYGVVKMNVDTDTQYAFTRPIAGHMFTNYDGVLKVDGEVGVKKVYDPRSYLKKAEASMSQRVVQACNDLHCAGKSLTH

The assay has as its target Fructose-bisphosphate aldolase (Mycobacterium tuberculosis (strain ATCC 25618 / H37Rv)) (UniProt P9WQA3). Put plainly: Mtb FBA enzyme inhibitors, primary screen, biochemical, fluorescence, strain H37Rv (AID 588726).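 Further: 0% = vehicle and 100% = reference inhibitor.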 Conditions: purified M. tuberculosis FBA, fluorescence read-out, at 1 µM, active compounds read high.
Consider `CCCCNC(=O)c1onc(CSc2cccc(OC)c2)c1C(=O)O`, for which the inhibition (as a rule, the relative decrease from the control value, in per cent) was 1.62% (inactive). With `O=C1C=C(c2ccccc2)CCC1`, the inhibition is 3.76% (inactive). To `CN(C)c1ccc(/C=N/NC(=O)c2ccc(Cn3cc(Br)cn3)o2)cc1` belongs 0.83% (inactive); to `CCC(=O)Nc1ccc(-c2ccc(N3CCCCC3)nn2)cc1`, 4.9% (inactive); to `O=C(Nc1ccc(F)cc1)c1cccnc1N1CCOCC1`, 1.16% (inactive).

With `COCCNC(=O)c1ccc2nc(Cc3ccc(OC)c(OC)c3)oc2c1`, the inhibition was 2.67% (inactive). For the compound `COCCNC(=O)C1CCN(S(=O)(=O)c2ccc3c(c2)OCCO3)CC1`, the inhibition was -1.67% (inactive). To `O=[N+]([O-])c1cnc2ccc3ccccc3c2c1` belongs 1.36% (inactive); to `CCC(C)N(C(=O)CSc1ncnc2c1cnn2-c1ccccc1)C1CCS(=O)(=O)C1` (stereo not given), -2.78% (inactive); to `Cc1ccc(C2Nc3cccc4cccc(c34)N2)cc1`, 49.3% (active). To `Cc1cc(=O)oc2c(C)c(OC(C)C(=O)NC3CCN(Cc4ccccc4)CC3)ccc12` (stereo not given) belongs 14.6% (inactive); to `OC[C@@H]1CN(Cc2cccs2)C[C@H](n2cnc3c(Nc4ccccc4)ncnc32)O1`, 44.8% (active).

Consider `COCCn1c(SCC(=O)N2CCCCCC2)nc2c(c1=O)SCC2`, for which the inhibition is -1.33% (inactive). To `O=C(Cn1nnc(-c2ccccc2)n1)NC(=O)NC1CCCC1` belongs 0.56% (inactive); to `CCN1CCN(C(=O)c2ccc(CN(c3ccc(C)c(C)c3)S(C)(=O)=O)cc2)CC1`, -1.53% (inactive). To `Cc1cc(=O)n2[nH]c(-c3cccc(Cl)c3)cc2n1` belongs 32.4% (active); to `Cc1c(CN2CCCCC2)c(O)n(CCO)c(=O)c1C#N`, 2.47% (inactive). As for `COC(=O)[C@H]1C[C@H](OC(=O)NCc2ccccc2)[C@@]2(O)CN(S(=O)(=O)c3ccc(C)cc3)CC2[C@H]1C(=O)OC` (stereo not given in full), the inhibition was 0.56% (inactive). As to `CCCS(=O)(=O)N1CCN(C(=O)c2cccs2)CC1`, the inhibition was 3.16% (inactive). To `Cc1ccc(C(=O)OCC(=O)NC(=O)Cc2ccccc2)c(O)c1` belongs -0.03% (inactive); to `CCCNC(=O)N1CCC(c2ccc3c(c2)OCO3)CC1`, 0.5% (inactive); to `O=c1oc2ccccc2cc1-c1cn(-c2ccccc2)c(=S)[nH]1`, 40.4% (active). To `COc1ccccc1C(=O)COC(=O)CNS(=O)(=O)c1ccc(NC(C)=O)cc1` belongs 0.46% (inactive); to `CC(=O)c1cnn(-c2cc(Oc3ccc(F)cc3)ncn2)c1C`, 2.98% (inactive); to `CCN(C(=O)CSc1cccc[n+]1[O-])c1ccccc1`, 0.35% (inactive). Turning to `Cc1cccc2c1-c1sc(C(=O)NCCCN3CCc4ccccc4C3)cc1CO2`, the inhibition is 90.4% (active). To `CCOC(=O)C1(Cc2ccc(Cl)cc2)CCN(C(=O)C2=NNC(=O)CC2)CC1` belongs -6.86% (inactive); to `CC1=CC2=NC(=O)CC(C)(C(=O)N(CC(=O)NC(C)(C)C)Cc3ccccc3)N2C=C1` (stereo not given), 39.1% (active). Consider `CSc1ncnc2c1ncn2CC(=O)C1CCC2C3CCC4=CC(=O)CCC4(C)C3CCC12C` (stereo not given), for which the inhibition is -0.85% (inactive).

For the compound `CCN(CCn1cccn1)Cc1nc(-c2ccc(C(=O)OC)cc2)no1`, the inhibition is 0.65% (inactive).

Consider `O=C(OCCO)c1cc(Cl)c(C(=O)OCCO)cc1Cl`, for which the inhibition was -2.53% (inactive). To `CCCCNC(=O)CCNC(=O)c1ccc(C(C)(C)C)cc1` belongs -0.2% (inactive). To `CCOC(=O)CNC(=O)CN1C(=O)CCSc2ccccc21` belongs 0.13% (inactive); to `CCCC(C)n1[nH]c(=O)c2c(C)cc(C)nc21` (stereo not given), 4.12% (inactive); to `CC(C)=CCCC1(C)C=Cc2c(ccc3c2[nH]c2cc(O)c(C)cc23)O1` (stereo not given), -3.09% (inactive). Regarding `Cc1cccc(C(=O)C(O)(c2ccccc2)C2CCCCC2=O)c1` (stereo not given), the inhibition was 3.06% (inactive). To `CCOC(=O)C1CCCN(C(=O)c2ccc(CS(=O)(=O)c3ccc(Br)cc3)o2)C1` (stereo not given) belongs 1.86% (inactive); to `CCOc1ccc(NC(=O)c2ccc(NC(=O)C3CCCO3)cc2)cc1` (stereo not given), 0.48% (inactive).

For `COc1ccc(C(=O)NN2C(=O)C3C(c4ccccc4)C=CC(c4ccccc4)C3C2=O)cc1` (stereo not given), the inhibition is 1.1% (inactive). To `CCN1CCCC1Cn1cnc2c([nH]c3cc(OC)ccc32)c1=O` (stereo not given) belongs 1.27% (inactive). To `Cc1ccc(C2Nc3ccccc3C(=O)N2CCN2CCNC2=O)cc1` (stereo not given) belongs 95.6% (active); to `Cc1c(C(=O)CN2CCOCC2)[nH]c2ccccc12`, -0.51% (inactive). Take `CCCCCC1CC(COc2ccccc2)OC1=O` (stereo not given): the inhibition was -2.11% (inactive). To `CCCN(C(=O)CSc1nnnn1C)c1c(N)n(Cc2ccccc2)c(=O)[nH]c1=O` belongs 9.36% (inactive).

`Cc1cc(C)cc(Oc2nc3c(C)cccn3c(=O)c2/C=C(\C#N)C(=O)NC2CCS(=O)(=O)C2)c1` (stereo not given): the inhibition is 16.1% (inactive).

Turning to `COc1ccc2nc(-c3ccccn3)ccc2c1`, the inhibition was 77.3% (active). To `C[C@H]1CN([C@@H](C)CO)C(=O)CCCn2nncc2CO[C@@H]1CN(C)S(=O)(=O)c1cccc(C#N)c1` belongs 1.03% (inactive). To `Cc1c(C)c2cc3c4c(oc3c(C)c2oc1=O)CCCC4` belongs 2.57% (inactive); to `CC(=O)Oc1ccc2c(C)c(CC(C)O)c(=O)oc2c1` (stereo not given), 797% [above what the read-out allows, likely interference] (active).

As for `CCOC(=O)c1cc(=O)c2ccc(OCc3ccccc3)cc2o1`, the inhibition is 2.55% (inactive). For `Cc1ccc2c(cnn2C(=O)CCC(=O)NC2CCCC2)c1`, the inhibition is 2.86% (inactive). To `O=C1C2N=NN(CC(=O)N3N=C(c4cccc5ccccc45)CC3c3ccccc3)C2C(=O)N1c1ccccc1` (stereo not given) belongs 11.2% (inactive); to `O=C(OCC(=O)N1CCc2ccccc21)c1ccc([N+](=O)[O-])cc1`, -3.08% (inactive). To `Cc1cccc(N2CC(C(=O)Nc3ccccc3N3CCCC3)CC2=O)c1C` (stereo not given) belongs 3.07% (inactive); to `Cc1ccc(NC(=O)CSc2nnc(CNC(=O)c3ccccc3F)o2)cc1`, 0.75% (inactive). To `CC(=O)Nc1cccc(-c2ccnc3c2CC(C)(C(=O)NCc2ccco2)O3)c1` (stereo not given) belongs -0.36% (inactive); to `c1ccc2c(NC3C4CC5CC(C4)CC3C5)nc(N3CCOCC3)nc2c1` (stereo not given), 37.7% (active).

`COC(=O)CSc1nc(C)c2ccc(OC)cc2n1`: the inhibition was 30.8% (active). To `CN1C(=O)/C(=C\c2cc(Br)cs2)c2ccccc21` belongs 0.16% (inactive); to `Cc1c(CC(=O)NCC(=O)NCC(=O)O)c(=O)oc2cc3oc4c(c3cc12)CCCC4`, 16.6% (inactive).
